HPGD inh = qHTS Assay for Inhibitors of HPGD (15-Hydroxyprostaglandin Dehydrogenase) | AID 894, 2007 | purified HPGD, NADH fluorescence kinetic, PGE2 substrate | 4.3% of 150,000 active | Potency, µM, for the others: at the top dose activity change, negative = inhibition, actives largely listed as inhibitors | 15-hydroxyprostaglandin dehydrogenase [NAD(+)] (Homo sapiens), P15428; active means well fitted inhibition curve with a large enough effect, not every such curve was filed as active; inconclusive means small, poorly fitted or top-dose-only effect, or another doubt; inactive means no such curve, though single readings can be large or run the other way; further: on the % scale 0 is the no-effect control and ±100 the full control effect
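20 nM HPGD preincubated 15 min at room temperature with compound in 50 mM Tris-HCl pH 8, 0.01% Tween 20. Started with 1 mM NAD+ and 30 uM prostaglandin E2; NADH fluorescence (360/450 nm) read 5 times over 30-s intervals, last minus first.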
HTT cytoprotect = qHTS Multiplex Assay to Identify Dual Action Probes in a Cell Model of Huntington: Cytoprotection (ATP); PC12 HTT-Q103 induced, cytoprotection, ATP luminescence, 40 h; Potency, µM (titrated, usually from 56.4 µM), for inactives: cytoprotection (ATP increase), hits mostly activators; 0.14% of 230,000 active; further: % of control where 0% means no effect; nearly all actives have a fitted effect of over 45% in size
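Compounds added alongside 100 nM tebufenozide, which induces toxic Q103 huntingtin exon 1-GFP in stable PC12 cells; surviving cells quantified by luminescent ATP measurement. Medium: phenol red-free DMEM, 5% equine and 5% calf serum.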
HttQ103 aggreg = qHTS Multiplex Assay to Identify Dual Action Probes in a Cell Model of Huntington: Aggregate Formation (GFP) | 1.1% of 220,000 active | Potency, µM (titrated, usually from 46.1 µM), for the others: at the highest dose activity change, negative = inhibition, most hits filed as inhibitors | PC12 HttQ103-GFP aggregates, Acumen cytometry, 40 h; further: on the % scale 0 is the no-effect control and ±100 the full control effect; nearly all actives have a fitted effect of over 60% in size
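Huntingtin Q103 exon 1–GFP aggregates in induced PC12 cells (100 nM tebufenozide) were quantified by cytometry from lysates, with compounds dosed in titration.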
ALDH1A1 inh = qHTS Assay for Inhibitors of Aldehyde Dehydrogenase 1 (ALDH1A1); Aldehyde dehydrogenase 1A1 (Homo sapiens), P00352; Purified ALDH1A1, NADH fluorescence, propionaldehyde substrate; Potency, µM (highest dose often 75.3 µM), inactives show at the top dose activity, negative = inhibition, hits mostly inhibitors; AID 1030, 2008; 7.3% of 220,000 active; active means well fitted inhibition curve with a large enough effect, not every such curve was filed as active; inconclusive means small, poorly fitted or top-dose-only effect, or another doubt; inactive means no such curve, though single readings can be large or run the other way;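 further: plate controls were no enzyme wells and a reference inhibitor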
Target sequence (P00352 whole entry, looked up): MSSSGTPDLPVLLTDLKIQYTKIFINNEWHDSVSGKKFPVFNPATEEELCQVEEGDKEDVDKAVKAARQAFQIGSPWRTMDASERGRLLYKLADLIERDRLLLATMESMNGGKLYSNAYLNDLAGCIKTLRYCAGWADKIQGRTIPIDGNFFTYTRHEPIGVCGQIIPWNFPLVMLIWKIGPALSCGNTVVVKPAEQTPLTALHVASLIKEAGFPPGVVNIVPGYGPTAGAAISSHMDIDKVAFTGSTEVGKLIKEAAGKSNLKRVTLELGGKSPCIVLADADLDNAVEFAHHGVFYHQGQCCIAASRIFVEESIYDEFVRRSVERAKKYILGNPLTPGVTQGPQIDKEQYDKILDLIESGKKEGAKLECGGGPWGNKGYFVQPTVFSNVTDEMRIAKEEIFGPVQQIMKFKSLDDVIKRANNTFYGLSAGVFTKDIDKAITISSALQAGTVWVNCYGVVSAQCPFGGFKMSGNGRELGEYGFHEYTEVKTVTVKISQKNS
LMNA splice mod = qHTS Assay for Modulators of Lamin A Splicing. Potency, µM (highest dose often 46.1 µM), for inactives: at the highest dose ratio change, negative = inhibition, most hits filed as inhibitors. HeLa LMNA splicing GFP/RFP minigene ratio, 48 h. 0.01% of 200,000 active. AID 1487, 2009; active means well fitted inhibition curve with a large enough effect in the signal ratio, with a control signal flat, not every such curve was filed as active; inconclusive means small, poorly fitted or top-dose-only effect, or effect the other way, or a change in a side signal; the % refers to the signal ratio; further: on the % scale 0 is the no-effect control and ±100 the full control effect
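Read-out is the ratio of GFP to DsRed2 object intensity, acquired by 488 nm laser-scanning cytometry on HeLa lamin A-EGFP minigene reporter cells. Compound incubation 48 hrs at 37 °C in Opti-MEM with 2% FBS; DMSO 0.5% final.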
Starred values were filed as active, the others as inactive; ? = inconclusive; . = no result shown; [ ] = dose if it differs, or a comment. An excerpt weighted towards active compounds, which were near 8.8% of everything screened. Unless noted, the call rests on the fitted dose curve; in most records, active means well fitted curve in the direction sought with a large enough effect; inconclusive means small, poorly fitted or top-dose-only effect, or another doubt; inactive means no such curve, though single readings can be large; an effect the other way counts as inactive or inconclusive. Potency means the concentration at half of the fitted maximal effect.

SMILES	HPGD inh	HTT cytoprotect	HttQ103 aggreg	ALDH1A1 inh	LMNA splice mod
O=C(N/N=C/c1ccc([N+](=O)[O-])cc1)c1cccs1	.	16.8%[10 µM]	9.6%[9.22 µM]	-4.4%	.
CCOC(=O)CSc1nnnn1-c1cccc2ccccc12	25.1µM*	-10.9%[0.074 µM]	-3.0%	1.78µM*	-2.4%
N#C/C(=C\c1ccc(N2CCOCC2)o1)C(=O)NCCc1ccccc1	.	10.2%[10 µM]	3.6%[9.22 µM]	?	7.5%[46 µM]
Fc1ccc(-c2nnc(CN3CCN(c4ncc(C(F)(F)F)cc4Cl)CC3)o2)cc1	-22.9%	-17.6%[0.074 µM]	12.6µM*	?	?
COc1cccc(CNC(=O)C(=O)NCC(c2cccs2)S(=O)(=O)c2cccs2)c1 (configuration not stated)	.	.	.	.	18.9%[46 µM]
CCOC(=O)NC(=O)c1cn(CCNCCO)c(=O)[nH]c1=O	.	.	13.3%	3.8%	-9.2%[46 µM]
CCOc1ccc(NS(=O)(=O)c2ccc3[nH]cc(C(=O)N(C)Cc4ccccc4)c(=O)c3c2)cc1	.	.	.	.	12.9%[46 µM]
O=C(Nc1ccc(OCC(F)(F)C(F)F)c(C(F)(F)F)c1)c1ccccc1O	?	-2.6%[10 µM]	5.01µM*	2.3%	?
CCCCN(CC)CCCNC(=O)C1CCCN(c2ncnc3c2nc2n3CCCCC2)C1 (configuration not stated)	.	.	.	.	-13.1%[46 µM]
CCCN1C(=O)/C(=C/c2nc3ccccc3c(=O)[nH]2)c2ccccc21	-4.9%	32.2%[0.074 µM]	9.7%	2.51µM*	9.7%
N#Cc1c(Nc2ccc(F)cc2)sc(C(=O)c2ccccc2)c1N	?	-13.3%[10 µM]	?	?	-15.4%
CC(=O)N1CCN(CC(=O)Nc2cc([N+](=O)[O-])ccc2Cl)CC1	.	-46.7%[10 µM]	1.8%	35.5µM*	.
CCn1c(C)c(C(C)=O)c(N2CCCCC2)nc1=S	-2.6%	10.0%[10 µM]	-4.8%	-3.9%	-8.9%
O=C(c1ccncc1)N1CCC[C@@]2(CCN(c3ccccn3)C2)C1	-8.1%	?	.	-0.1%	.
CCn1c(C)c(C(C)=O)c(N2CCN(c3ccccc3)CC2)nc1=S	-8.7%	16.4%	-9.0%	11.2µM*	-0.3%
CCc1ccc2nc(N(CCN(CC)CC)C(=O)c3ccco3)sc2c1	.	.	.	.	6.0%[46 µM]
COc1ccc(CC(=O)NC2CC(=O)N(c3ccc(C)c(C)c3)C2)cc1OC (configuration not stated)	.	.	.	.	5.8%[46 µM]
COCC(C)n1c(C)cc(C(=O)CSc2nc3ccccc3c(=O)[nH]2)c1C (configuration not stated)	31.6µM*	-94.7%	?	-7.7%	?
CCCNC(=O)CSc1nc(-c2ccc(OC)cc2)cc(C(F)(F)F)n1	.	.	.	.	3.5%[46 µM]
CCOC(=O)CSc1nc2ccc(NC(=O)COc3ccc(F)cc3)cc2s1	.	.	.	.	14.9%[46 µM]
COc1cc(C(c2sc3nc(C)nn3c2O)N2CC(C)CC(C)C2)cc(OC)c1OC (configuration not stated)	-15.2%	-12.0%	14.0%	14.1µM*	-4.3%
CC(=O)c1cccc(NC(=O)C2CC(=O)N(c3cccc(C)c3C)C2)c1 (configuration not stated)	-1.6%	6.0%	-2.2%	5.01µM*	3.7%
C=CCn1c(SCC#N)nc2ccccc2c1=O	-19.4%	-4.0%[10 µM]	11.9%	?	6.8%
Cc1ccc(CNC(=O)c2cnc3c(-c4ccccc4)c(C)nn3c2C)o1	.	.	.	.	1.8%[46 µM]
Cc1ccc(C)c(/C(O)=C2\C(=O)C(=O)N(CCCn3ccnc3)C2c2ccncc2)c1 (configuration not stated)	28.2µM*	-10.8%[10 µM]	-16.2%	?	7.0%
O=C(CCNc1cccc(Cl)c1)c1ccco1	-7.0%	-4.9%	5.8%	7.08µM*	-3.9%
CCOc1ccccc1C(=O)N(Cc1cccs1)c1ccc(Cl)cc1	.	.	.	.	-1.7%[46 µM]

Assay outcomes: PubChem BioAssay, National Center for Advancing Translational Sciences (NCATS)
